The values that follow come from PubChem BioAssay AID1259421 (Broad Institute, 2018).

Molecules are shown by their SMILES. Several values for one entry are separate records, joined by “and”; a condition that tells them apart may be missing. Equal entries are not always repeated. Out of some 6,400 compounds screened, about 610 (9.5%) were called active. Cut-off read from the data, not from the text of the source: active = activity change below about -70%; inconclusive = no clear call, values can overlap the other calls; inactive = above that. For the sample, actives were picked, then their nearest neighbours and some compounds at random. Some compounds were tested as several samples or in several runs, with calls that do not always agree. Where a SMILES comes first, the peptide text is derived from it. The star is where a group is joined. PhAc = O=C(Cc1ccccc1)*

The nature of this test: T. gondii ME49Luc in HeLa cells, luciferase assay, 72 h, no IFN-y (AID 1259421). The note with it: stronger effect = lower value, concentration not given here.
In the case of `O=C(O)CCC/C=C/CC1COC(C(F)(F)F)OC1c1ccccc1O` (configuration not stated), the activity change, negative = inhibition was 0.246% (inactive).
The result for `COc1cc2c(cc1OC)CN(CCc1ccc(NC(=O)c3cccc4c(=O)c5cccc(OC)c5[nH]c34)cc1)CC2` reads -79.7% (active); that for `N=C(CC(O)COc1ccccc1-c1ccccc1)N1CCCCC1` (configuration not stated), 10.7% (inactive).
The value for `Cc1cc(N2CCOCC2)ccc1Nc1nc(NC2CCCCC2)c2[nH]cnc2n1` was -50.9% (inactive); that for `CCCCC(=O)O[C@]1(C(=O)CO)[C@@H](C)CC2C3CCC4=CC(=O)C=C[C@]4(C)[C@@]3(F)C(O)C[C@@]21C` (some centres not stated) was 1.05% (inactive).
The value for `Cc1oc(=O)oc1CN1CCN(c2cc3c(cc2F)c(=O)c(C(=O)O)c2n3C(C)S2)CC1` (configuration not stated) was 19.8% (inactive); that for `C=C1C(=O)CC2CC3OC3(C)CCC3OC3(C)C[C@H](OC(C)=O)C1C2(C)C` (some centres not stated) was -76.2% (active).
For `Oc1c(Cl)cc(Cl)c2cccnc12`, the activity change, negative = inhibition was -83.9% (active) and -88% (active) and -90% (active).
The value for `OCC1OC2OC3C(CO)OC(OC4C(CO)OC(OC5C(CO)OC(OC6C(CO)OC(OC7C(CO)OC(OC8C(CO)OC(OC1C(O)C2O)C(O)C8O)C(O)C7O)C(O)C6O)C(O)C5O)C(O)C4O)C(O)C3O` (configuration not stated) was 1.48% (inactive); that for `c1cc(OCCN2CCCCC2)cc(-c2n[nH]c3ccc(-c4ncn[nH]4)cc23)c1` was -32.3% (inactive); that for `CS(=O)(=O)N1CCN(Cc2cc3nc(-c4cccc5[nH]ncc45)nc(N4CCOCC4)c3s2)CC1` was -19.3% (inactive).
The result for `N#C/C(=C/c1ccc(O)c(O)c1)C(=O)NCCCCc1ccccc1` reads 28.9% (inactive); that for `O=C(NC1CCN(CCCCC2(C(=O)NCC(F)(F)F)c3ccccc3-c3ccccc32)CC1)c1ccccc1-c1ccc(C(F)(F)F)cc1`, -89% (active); that for `CCc1cnc(N2CCC(c3nc(COc4ccc(-n5cnnn5)cc4)cs3)CC2)nc1`, -26.5% (inactive).
The value for `CC(C)(O)[C@H]1CC[C@@](C)([C@H]2[C@@H](O)C[C@@]3(C)[C@@H]4C[C@H](O[C@@H]5O[C@H](CO)[C@@H](O)[C@H](O)[C@H]5O)[C@H]5C(C)(C)[C@@H](O[C@@H]6OC[C@@H](O)[C@H](O)[C@H]6O)CC[C@@]56C[C@@]46CC[C@]23C)O1` was 3% (inactive).
Consider `C[C@H](NC(=O)Cc1cc(F)cc(F)c1)C(=O)N[C@@H]1C(=O)N(C)c2ccccc2-c2ccccc21`, for which the activity change, negative = inhibition was -81.4% (active).
The value for `CCCCC(=O)OCC(=O)[C@]1(O)Cc2c(O)c3c(c(O)c2[C@@H](O[C@H]2C[C@H](NC(=O)C(F)(F)F)[C@H](O)[C@H](C)O2)C1)C(=O)c1c(OC)cccc1C3=O` was -24.8% (inactive).
The result for `CCc1nc(N)nc(N)c1-c1ccc(Cl)cc1` reads -89.2% (active) and -80% (active); that for `N#C/C(=C/c1ccc(O)c(O)c1)C(N)=O`, 7.91% (inactive).
The result for `O=C(O)c1ccc(NC2OCC(O)C(O)C2O)cc1` (configuration not stated) reads 11.7% (inactive); that for `COc1ccc(CCN2CCN(CCCc3ccccc3)CC2)cc1OC`, -27.2% (inactive).
With `COC(=O)[C@]12CCC(C)(C)C[C@@H]1[C@@H]1C(=O)C=C3[C@]4(C)C=C(C#N)C(=O)C(C)(C)[C@@H]4CC[C@@]3(C)[C@]1(C)CC2`, the activity change, negative = inhibition is -87.4% (active).
The result for `C=C1CC[C@H](O)C/C1=C/C=C1\CCC[C@]2(C)[C@@H]([C@H](C)CC[C@@H](O)C(C)(C)O)CC[C@@H]12` reads 1.97% (inactive).
The result for `CC(=O)[C@H]1CCC2C3CC=C4C[C@@H](OC(=O)CCC(=O)O)CC[C@]4(C)C3CC[C@@]21C` (some centres not stated) reads 4.41% (inactive) and 6.51% (inactive).
The value for `N[C@@]1(C(=O)O)CS(=O)(=O)[C@H]2[C@H](C(=O)O)[C@H]21` was 8.77% (inactive).
For the molecule `CCC(C)C(=O)O[C@H]1C[C@H](O)C=C2C=C[C@H](C)[C@H](CC[C@@H](O)C[C@@H](O)CC(=O)O)C21` (some centres not stated), the activity change, negative = inhibition was 4.96% (inactive).
Regarding `CSc1ccc2c(c1)C(N1CCN(C)CC1)Cc1ccccc1S2` (configuration not stated), the activity change, negative = inhibition was -82.4% (active) and -87% (active) and -85.3% (active).
As for `C[C@@]1(C(=O)Nc2ccc(F)nc2)CCCN1c1nc(Nc2cc(C3CC3)[nH]n2)c2cccn2n1`, the activity change, negative = inhibition is -54.4% (inactive).
In the case of `COc1cc(OC)c(/C=C/S(=O)(=O)Cc2ccc(OC)c(NCC(=O)O)c2)c(OC)c1`, the activity change, negative = inhibition is -46.4% (inactive).
The value for `CC(C)(C)c1cc(O)c(C(C)(C)C)cc1O` was 7.89% (inactive).
The result for `C[C@@H]1CN(Cc2ncccn2)C[C@H]1c1nc2c(cnn2C2CCOCC2)c(=O)[nH]1` reads 4.49% (inactive); that for `COc1ccc(-c2cc(=O)c3c(O)cc(O)cc3o2)cc1`, 127% (inactive).
As for `Cc1ccc(CC2(O)CCN(CCOc3ccc(O)cc3)CC2)cc1`, the activity change, negative = inhibition was -6.15% (inactive) and -9.12% (inactive).
With `CC(=O)N[C@H]1[C@H]([C@H](O)[C@H](O)CO)O[C@](O)(C(=O)O)C[C@@H]1O`, the activity change, negative = inhibition is 19.2% (inactive).
Turning to `NS(=O)(=O)c1cc2c(cc1Cl)NC(CC1CCCC1)NS2(=O)=O` (configuration not stated), the activity change, negative = inhibition is 18.7% (inactive).
Regarding `C/C=C1\NC(=O)[C@H]2CSSCCC=C[C@H](CC(=O)N[C@H](C(C)C)C(=O)N2)OC(=O)[C@H](C(C)C)NC1=O`, the activity change, negative = inhibition was -80.8% (active).
As for `O=C(O)CC(=O)C(=O)O`, the activity change, negative = inhibition was 21.8% (inactive).
The result for `COc1cccc2cc(-c3nc(C4CCC(C(=O)O)CC4)n4ncnc(N)c34)[nH]c12` (configuration not stated) reads -19.8% (inactive); that for `CC(=O)NC[C@H]1CN(c2ccc(N3CCN(C(=O)CO)CC3)c(F)c2)C(=O)O1`, 6.07% (inactive).
The result for `O=S(=O)(c1ccccc1)c1cnc2c(N3CCNCC3)cccc2c1` reads 8.53% (inactive).
Take `c1ccc(-c2[nH]ncc2-c2ccnc3ccccc23)nc1`: the activity change, negative = inhibition is -65.8% (inactive) and -82.5% (active).
The result for `CC(=O)N[C@H]1[C@H]([C@H](O)[C@H](O)CO)OC(C(=O)O)=C[C@@H]1N=C(N)N` reads 10.9% (inactive); that for `CCOC(=O)[C@H](CCc1ccccc1)N[C@@H](C)C(=O)N(CC(=O)O)C1Cc2ccccc2C1`, 7.2% (inactive).
The value for `CN1C2CCC1CC(OC(=O)c1c[nH]c3ccccc13)C2` (configuration not stated) was 2.23% (inactive); that for `O=C(NNc1nc2cc(F)ccc2n2cccc12)c1cnccn1` was -77.3% (active); that for `c1ccc(Cn2c(N3CCNCC3)nc3ccccc32)cc1` was 6.11% (inactive).
`C[C@]12CCC(=O)C=C1[C@@H]1C[C@@H]1[C@H]1[C@@H]3[C@@H]4C[C@@H]4[C@@]4(CCC(=O)O4)[C@@]3(C)CC[C@@H]12`: the activity change, negative = inhibition was -75.7% (active) and -36.5% (inactive).
The result for `C=C1C[C@]23C[C@@]1(O)CC[C@H]2[C@@]12C=C[C@H](O)[C@](C)(C(=O)O1)[C@H]2[C@@H]3C(=O)O` reads 1.78% (inactive).
Turning to `CC[C@H](NC(C)C)[C@H](O)c1ccc(O)c2[nH]c(=O)ccc12`, the activity change, negative = inhibition was 3.71% (inactive).
The result for `CN(C)CC(=O)Nc1ccc2[nH]c(=O)c3ccccc3c2c1` reads -4.97% (inactive); that for `CCOC(=O)CNC(=O)[C@@H]1CCCN1C(=O)Cc1ccccc1` (PhAc-Pro-Gly-OEt), 13.8% (inactive).
The value for `CC1(C)CCC(CN2CCN(c3ccc(C(=O)NS(=O)(=O)c4ccc(NCC5CCOCC5)c([N+](=O)[O-])c4)c(Oc4cnc5[nH]ccc5c4)c3)CC2)=C(c2ccc(Cl)cc2)C1` was -89.7% (active); that for `CCC(C)(C)C(=O)O` was 9.3% (inactive); that for `CC1(C)O[C@@H]2CC3C4CCC5=CC(=O)CCC5(C)C4(F)C(O)CC3(C)[C@]2(C(=O)CCl)O1` (some centres not stated) was -3.24% (inactive) and 2.55% (inactive).
The value for `Cc1ccc(/C(=C\CN2CCCC2)c2ccccn2)cc1` was 0.786% (inactive) and 2.04% (inactive); that for `NCCCCCCNS(=O)(=O)c1cccc2ccccc12` was 3.17% (inactive); that for `CN1CCN(c2nc(C3=C(c4c[nH]c5ccccc45)C(=O)NC3=O)c3ccccc3n2)CC1` was -9.55% (inactive).
In the case of `C[C@H]1CN(C[C@H](Cc2ccccc2)C(=O)NCC(=O)O)CC[C@@]1(C)c1cccc(O)c1`, the activity change, negative = inhibition is 4.96% (inactive).
The result for `CCCS(=O)c1ccc2nc(NC(=O)OC)[nH]c2c1` (configuration not stated) reads 18.9% (inactive); that for `N#C/C(=C(/N)Sc1ccc(N)cc1)c1ccccc1C(F)(F)F`, 7.26% (inactive); that for `CNC(=O)c1c(-c2ccc(F)cc2)oc2cc(N(CCO)S(C)(=O)=O)c(C3CC3)cc12`, 4.4% (inactive).
On to `CN(C)CCCc1cc(C(=O)Nc2ccc(-c3ccncc3)cc2)ccc1O`, for which the activity change, negative = inhibition was 4.74% (inactive).
The result for `Cn1cccc1/C=C1\C(=O)NC(=O)c2ccccc21` reads -4.19% (inactive).
Consider `CO/N=C(\C(=O)N[C@@H]1C(=O)N2C(C(=O)O)=C(CSC(=O)c3ccco3)CS[C@H]12)c1csc(N)n1`, for which the activity change, negative = inhibition was 17.6% (inactive) and -30.2% (inactive).
Turning to `CCOc1ccc2nc(SCCN3CCOCC3)[nH]c2c1`, the activity change, negative = inhibition is 17.7% (inactive).
For the molecule `C=C[C@@]1(C)CC(=O)[C@]2(O)[C@@]3(C)[C@@H](O)CCC(C)(C)[C@@H]3[C@H](O)[C@H](OC(=O)CCCN3CCN(C)CC3)[C@@]2(C)O1`, the activity change, negative = inhibition was -10.4% (inactive).
Take `C[n+]1cccc(C(=O)O)c1`: the activity change, negative = inhibition was 14.5% (inactive).
Take `CNC(=O)C1OC(n2cnc3c(NCc4cccc(I)c4)ncnc32)C(O)C1O` (configuration not stated): the activity change, negative = inhibition was 5.36% (inactive).
For `COc1ccc(-c2cc3c(C)nc(N)nc3n(C3CCC(OCCO)CC3)c2=O)cn1` (configuration not stated), the activity change, negative = inhibition was -79.8% (active).
Consider `Cc1oc2nc3c(c(NC(=O)CN4CCCC4=O)c2c1C)CCCC3`, for which the activity change, negative = inhibition was 1.4% (inactive).
The result for `Cn1c(=O)cc(N2CCCC(N)C2)n(Cc2cc(F)ccc2C#N)c1=O` (configuration not stated) reads 0.449% (inactive); that for `CCOc1ccc(N=C(C)Nc2ccc(OCC)cc2)cc1`, 3.11% (inactive).
